{"source": "PubChem BioAssay AID1347131", "about": "(National Center for Advancing Translational Sciences (NCATS), 2019)", "note": "About 2,000 (0.49%) of roughly 410,000 compounds were called active. About 8% were inconclusive and are not listed. The sample holds actives, similar compounds and a random draw of the others, so the mix is not that of the screen. Calls follow the shape of the full dose curve; tested in HEK293 reporter line. Potency is read from the fitted curve at half-maximal effect."}
{"test": "qHTS Assay for Foot and Mouth Disease Virus Antivirals: Primary Screen against the MLPCN compound library; also: nearly all actives have a fitted effect of over 55% in size", "conditions": "FMDV antiviral cell-based qHTS; series mostly up to 57.9 µM; activity, negative = inhibition: at the top concentration"}
{"smiles": "CCOC(=O)c1sc(=S)n(C)c1NC(=O)c1ccccc1", "activity, negative = inhibition": "-30.6% (inactive)"}
{"smiles": "CCOC(=O)c1sc2nc(CC(=O)OC)nc(N3CCN(c4ccc(OC)cc4)CC3)c2c1C", "activity, negative = inhibition": "-48.5% (inactive)"}
{"smiles": "COc1ccc(C(=O)NCc2cc(C)nc3ccccc23)cc1", "Potency": "inactive"}
{"smiles": "COc1cccc(-c2cc(C(=O)NC3CC3)c3ccccc3n2)c1", "activity, negative = inhibition": "-36.4% (inactive)"}
{"smiles": "Cc1nc(NC(=O)/C=C/c2ccc(C(C)(C)C)cc2)sc1C(=O)N(C)C", "activity, negative = inhibition": "-38.4% (inactive)"}
{"smiles": "CC1(C)Cc2ccccc2-c2nnc(SCC(=O)N3CCN(c4ccccc4)CC3)n21", "Potency": "7.94 µM (active)"}
{"smiles": "COc1ccccc1-c1nc(-c2ccccc2)nc(N2CCN(C)CC2)c1C#N", "activity, negative = inhibition": "-30.4% (inactive)"}
{"smiles": "FC(F)(F)c1nnc(-c2ccccc2)nc1Oc1ccc(Cl)cc1Cl", "activity, negative = inhibition": "-36.6% (inactive)"}
{"smiles": "N=c1ccn(Cc2ccc(Cl)c(Cl)c2)cc1", "activity, negative = inhibition": "-6.86% (inactive)"}
{"smiles": "COc1ccc(CC(=O)Nc2cccc(-c3csc(C)n3)c2)cc1", "Potency": "20 µM (active)"}
{"smiles": "CN(C)S(=O)(=O)N1CCc2ccc(NC(=O)c3ccc(C(F)(F)F)cc3)cc2C1", "activity, negative = inhibition": "-41% (inactive)"}
{"smiles": "CC(NC(=O)C1CCN(CCOc2ccc(Cl)cc2)CC1)c1cccc2ccccc12", "note": "(stereo not drawn)", "activity, negative = inhibition": "-31.2% (inactive)"}
{"smiles": "COc1ccc(CCNC(=O)CSc2nnc(-c3ccccc3)c3ccccc23)cc1OC", "activity, negative = inhibition": "-34.5% (inactive)"}
{"smiles": "COc1ccc(NC(=S)N2CCN(Cc3ccc(C)cc3)CC2)cc1", "activity, negative = inhibition": "-30.3% (inactive)"}
{"smiles": "CC1(C(=O)Nc2cccc(Oc3ccccc3)c2)CCN1Cc1cccc2c1OCO2", "note": "(stereo not drawn)", "activity, negative = inhibition": "-31.1% (inactive)"}
{"smiles": "Cc1ccc2nc(-c3ccc(NC(=O)COC(=O)c4cncc(Br)c4)cc3)sc2c1", "Potency": "17.8 µM (active)"}
{"smiles": "Cc1nc(SCC(=O)Nc2nc3ccccc3s2)c(C#N)c(C)c1C", "activity, negative = inhibition": "-97.5% (inactive)"}
{"smiles": "O=C(c1ccco1)N1N=C(c2cccs2)CC1c1ccccc1O", "note": "(stereo not drawn)", "activity, negative = inhibition": "-38.8% (inactive)"}
{"smiles": "O=C(NC(c1ccccc1)c1ccccc1)c1ccc(S(=O)(=O)C(F)F)cc1", "activity, negative = inhibition": "-31.9% (inactive)"}
{"smiles": "CCOC(=O)c1cc(C)n(CC2CCC(C(=O)Nc3ccc(OC)cc3)CC2)c1C", "note": "(stereo not drawn)", "activity, negative = inhibition": "-31.8% (inactive)"}
{"smiles": "COc1ccc(/C=N/Nc2ccc(C(=O)O)cc2)cc1Br", "activity, negative = inhibition": "-84.1% (inactive)"}
{"smiles": "COC(=O)c1ccc(-c2nc3ccccc3[nH]2)cc1", "Potency": "15.8 µM (active)"}
{"smiles": "Cc1ccc(C)c(N2CCN(C(=O)CCS(=O)(=O)c3ccc4c(c3)NC(=O)CO4)CC2)c1", "Potency": "12.6 µM (active)"}
{"smiles": "COC(=O)c1ccc(COc2ccc(/C=N/NC(N)=S)cc2)o1", "activity, negative = inhibition": "-33% (inactive)"}
{"smiles": "O=C(Nc1cccc(N2C(=O)C3CCCCC3C2=O)c1)c1ccccc1", "note": "(stereo not drawn)", "Potency": "14.1 µM (active)"}
{"smiles": "CCC1Sc2ccc(S(=O)(=O)CCC(=O)NCc3ccco3)cc2NC1=O", "note": "(stereo not drawn)", "activity, negative = inhibition": "-39.4% (inactive)"}
{"smiles": "O=C(OC(C(=O)Nc1ccc(Cl)cc1C(F)(F)F)c1ccccc1)c1c(Cl)cccc1Cl", "note": "(stereo not drawn)", "activity, negative = inhibition": "-33.4% (inactive)"}
{"smiles": "COc1cc2c(cc1OC)CN(C(=O)c1cc(Cl)nc(Cl)c1)CC2", "activity, negative = inhibition": "-38.8% (inactive)"}
{"smiles": "Cc1ccc(CSc2nc3ccccc3cc2C=O)cc1", "activity, negative = inhibition": "-33.3% (inactive)"}
{"smiles": "CCCCC(CC)CNC(=O)c1ccc2c(=O)n(CCOC)c(=O)[nH]c2c1", "note": "(stereo not drawn)", "activity, negative = inhibition": "-33.9% (inactive)"}
{"smiles": "CCOc1ccc(N2C(=O)S/C(=C\\c3cc(OC)c(OC)c(OC)c3)C2=O)cc1", "Potency": "10 µM (active)"}
{"smiles": "COc1ccc(CC(=O)N(Cc2ccccc2)c2ccc(C)cc2)cc1OC", "activity, negative = inhibition": "-32.2% (inactive)"}
{"smiles": "COc1ccc(NC(=O)c2ccc(COc3ccccc3OC)o2)cc1OC", "activity, negative = inhibition": "-31.3% (inactive)"}
{"smiles": "CCC(C)c1ccccc1OCCCCN1CCCC1", "note": "(stereo not drawn)", "activity, negative = inhibition": "-31.5% (inactive)"}
{"smiles": "COc1cc(/C=N/NC(N)=S)cc(Br)c1OCc1ccccc1F", "activity, negative = inhibition": "-30.1% (inactive)"}
{"smiles": "COc1cccc(NC(=O)c2cc3ccccc3oc2=O)c1", "Potency": "20 µM (active)"}
{"smiles": "CCC(C)n1c(S(=O)(=O)O)nc2ccccc21", "note": "(stereo not drawn)", "activity, negative = inhibition": "-41.2% (inactive)"}
{"smiles": "C=C(C)C(=O)N1CC2(CC(c3cccc(NC(=O)COc4ccc(Cl)cc4)c3)=NO2)C[C@@H]1C(N)=O", "note": "(stereo partly drawn)", "activity, negative = inhibition": "-30.8% (inactive)"}
{"smiles": "COc1ccc(N2CCN(C(=O)Cn3cnc4c(cnn4-c4ccc(C)cc4)c3=O)CC2)cc1", "activity, negative = inhibition": "-32.4% (inactive)"}
{"smiles": "C=CC[C@@H](CC(=O)OC(C)(C)C)C(=O)OC[C@@H]1CCCN1C(=O)[C@@H](CC=C)CC(=O)N[C@@H](CO)Cc1ccccc1", "activity, negative = inhibition": "-31% (inactive)"}
{"smiles": "Cc1nc2cc(C(F)(F)F)ccc2n1C1CCN(Cc2nnnn2Cc2cccs2)CC1", "activity, negative = inhibition": "-47.6% (inactive)"}
{"smiles": "CN1C(=O)N(CC(=O)Nc2cccc(S(=O)(=O)N(C)c3ccccc3)c2)C(=O)C12CCCCC2", "activity, negative = inhibition": "-33.6% (inactive)"}
{"smiles": "COc1cccc2sc(N3CCN(c4nc5ccccc5s4)CC3)nc12", "activity, negative = inhibition": "-45.2% (inactive)"}
{"smiles": "CC(C)CN1CCN(C(=O)COC(=O)c2ccc(S(C)(=O)=O)c([N+](=O)[O-])c2)CC1", "activity, negative = inhibition": "-34% (inactive)"}
{"smiles": "O=C(NCCN1CCC(n2c(=O)[nH]c3ccccc32)CC1)c1ccc(Cl)cc1", "activity, negative = inhibition": "-37.5% (inactive)"}
{"smiles": "Cc1ccc(-n2ncc3c(NC4CCCCC4)ncnc32)cc1", "Potency": "20 µM (active)"}
{"smiles": "O=S(=O)(N/N=C\\c1ccc2c(c1)OCO2)c1ccc(Cl)cc1", "activity, negative = inhibition": "102% (inactive)"}
{"smiles": "O=C(c1ccco1)N1CCN(c2c([N+](=O)[O-])nn(-c3cccc(Cl)c3)[n+]2[O-])CC1", "activity, negative = inhibition": "-33.5% (inactive)"}
{"smiles": "CCc1nc(SCC(=O)N2CCN(c3ccccc3)CC2)c2oc3ccccc3c2n1", "Potency": "25.1 µM (active)"}
{"smiles": "O=C(Nc1ccc(Cl)cc1)Nc1ccccc1C(=O)O", "Potency": "10 µM (active)"}
{"smiles": "COc1ccc(-c2nsc3c(N4CCCCC4)ncnc23)cc1", "activity, negative = inhibition": "-36.3% (inactive)"}
{"smiles": "CC12C(=O)N(c3cccc(OC(=O)c4ccco4)c3)C(=O)C1C1c3ccccc3C2c2ccccc21", "note": "(stereo not drawn)", "activity, negative = inhibition": "-42.3% (inactive)"}
{"smiles": "Cc1ccc(-c2cc(-c3ccc(F)cc3)nc(N)c2C#N)o1", "activity, negative = inhibition": "-34.5% (inactive)"}
{"smiles": "Cc1ccc(-n2ncc3c(N4CCCCCC4)ncnc32)cc1", "activity, negative = inhibition": "-98.4% (inactive)"}
{"smiles": "Cc1ccc2nc(NC(=O)c3ccco3)sc2c1", "Potency": "12.6 µM (active)"}
{"smiles": "Cc1ccccc1-c1ccnc2c(-c3ccc(F)cc3)c(C)nn12", "Potency": "28.2 µM (active)"}
{"smiles": "CC(=O)NC12CC3CC(C1)CC(C(=O)Oc1ccc(N(C)S(=O)(=O)c4cc(C)ccc4C)cc1)(C3)C2", "activity, negative = inhibition": "-36.6% (inactive)"}
{"smiles": "COc1cc(/C=C2/C(=O)ON=C2c2ccccc2)ccc1O", "activity, negative = inhibition": "-45.4% (inactive)"}
{"smiles": "Cc1nn(Cc2ccc(Cl)cc2)c(=O)n1N(C)c1ncc(C(F)(F)F)cc1Cl", "activity, negative = inhibition": "-32.6% (inactive)"}
{"smiles": "CC1CC(C)CN(S(=O)(=O)c2ccc(C(=O)Nc3sccc3C(N)=O)cc2)C1", "note": "(stereo not drawn)", "Potency": "8.91 µM (active)"}
{"smiles": "COc1ccc(NC(=O)c2cc3ccccc3o/c2=N\\NS(=O)(=O)c2ccc(C)cc2)cc1", "activity, negative = inhibition": "64% (inactive)"}
{"smiles": "CC(=O)c1cc(-c2ccccc2)n(CC(=O)Nc2ccc(C)c(C)c2)c1C", "activity, negative = inhibition": "-30% (inactive)"}
{"smiles": "O=C(CSCc1ccc(F)cc1)N1CCN(c2ccc(F)cc2)CC1", "activity, negative = inhibition": "-30.1% (inactive)"}
